Compound activity deposited in PubChem BioAssay by National Center for Advancing Translational Sciences (NCATS).
Rows were chosen to be rich in hits. Some 12% of all compounds tested hit in one or more screens of this group.
G9a block: qHTS Assay for Inhibitors of Histone Lysine Methyltransferase G9a | G9a H3K9 monomethylation, AlphaScreen, 2 h | 8.8% of 350,000 active | AID 504332, 2011 | Potency, µM (titrated, usually from 102 µM), usual class: inhibitors; also: nearly all actives have a fitted effect of over 75% in size
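Readings reflect AlphaScreen signal from monomethyl-H3K9 antibody detection. HMT at 20 nM; substrate b-H3K9 500 nM; cofactor SAM 20 uM; 2 h RT reaction; compounds tested as titrations in qHTS with 15 min preincubation.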
HP1b binding inh: HTS for Inhibitors of HP1-beta Chromodomain Interactions with Methylated Histone Tails. 0.56% of 390,000 active. Potency, µM (doses to about 114 µM), usual class: inhibitors. AlphaScreen HP1-beta / biotin-H3K9me3 peptide binding. Chromobox protein homolog 1 (Homo sapiens), P83916. AID 540317, 2011; also: nearly all actives have a fitted effect of over 70% in size
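AlphaScreen: HP1-beta (50 nM) preformed 30 min with biotin-H3(1-18)K9me3 peptide (50 nM) in PBS pH 7.4, 0.01% Tween-20. Compound added for 30 min at RT, then streptavidin donor/nickel chelate acceptor beads (10 ug/mL) for 30 min.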
BAZ2B block: qHTS Assay for Inhibitors of BAZ2B. AID 504333, 2011. AlphaScreen BAZ2B-H3K14Ac peptide displacement. Potency, µM (titrated, usually from 114 µM), usual class: inhibitors. Bromodomain adjacent to zinc finger domain protein 2B (Homo sapiens), Q9UIF8. 4.4% of 360,000 active; also: nearly all actives have a fitted effect of over 60% in size
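BAZ2B (50 nM) with biotin-H3(5-23)K14Ac peptide (50 nM) in PBS pH 7.4, 0.01% Tween-20, preformed 30 min, then compound 30 min at room temperature; top concentration 110uM. AlphaScreen streptavidin donor/nickel chelate acceptor beads (10 ug/mL final), 20 min dark, signal read.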
JMJD2A Tudor: qHTS Assay for Inhibitors of JMJD2A-Tudor Domain; AlphaScreen JMJD2A-Tudor / H3K4me3 peptide binding; Potency, µM (top dose mostly 114 µM), actives largely listed as inhibitors; 4.4% of 390,000 active; AID 504339, 2011; also: nearly all actives have a fitted effect of over 50% in size
PLK1 PBD inh: qHTS for Inhibitors of PLK1-PDB (polo-like kinase 1 - polo-box domain): Primary Screen; Plk1 PBD binding of FITC phosphopeptide, fluorescence polarization; Potency, µM, actives largely listed as inhibitors; 2.8% of 360,000 active; AID 720504, 2013; also: series mostly up to about 57 µM; nearly all actives have a fitted effect of over 65% in size
Sfp inh: qHTS Assay for Inhibitors of Bacillus subtilis Sfp phosphopantetheinyl transferase (PPTase); Potency, µM, hits mostly inhibitors; 3.5% of 310,000 active; Biochemical Sfp PPTase activity, qHTS; AID 1490, 2009; 4'-phosphopantetheinyl transferase ffp (Bacillus subtilis), Q9F4F7;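 also: the enzyme is Sfp with the accession as filed and its product quenches rhodamine fluorescence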
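Fluorescence-quenching assay with 15 nM Sfp, 5 uM rhodamine-CoA and 12.5 uM BHQ-2-labelled ybbR peptide in pH 7.6 Hepes/MgCl2 buffer. Enzyme was pre-incubated with compound for 15 min at room temperature. Rate was taken from the 30-min fluorescence change (525/598 nm).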
Numbers stand for hits; i = inactive; ? = inconclusive; nt = no result shown; [ ] = remark or other dose. Calls follow the shape of the dose curve; as a rule, active = well fitted curve in the direction sought with a large enough effect; inconclusive = small, poorly fitted or top-dose-only effect, or another doubt; inactive = no such curve, though single readings can be large; an effect the other way counts as inactive or inconclusive.

SMILES	G9a block	HP1b binding inh	BAZ2B block	JMJD2A Tudor	PLK1 PBD inh	Sfp inh
Cc1ccc(OCCSc2nc3ccccc3n2CC(=O)O)cc1	nt	i	i	i	i	i
CC(Nc1cccc2ccccc12)C(=O)N/N=C/c1ccc([N+](=O)[O-])cc1 (stereo unspecified)	?	?	?	?	i	32µM
N=c1c2c(ncn1Cc1ccco1)Oc1ccc3ccccc3c1C2c1ccccc1 (stereo unspecified)	?	?	44.7µM	?	i	22.4µM
CN(C)CCCN(C(=O)c1ccc(Br)s1)c1nc2cc3c(cc2s1)OCCO3	?	i	i	i	i	nt
COc1cccc(NC(=O)CCSc2nc(-c3ccco3)cc(C(F)(F)F)n2)c1	i	i	i	i	nt	nt
COc1ccc(CNC(=O)c2ccc3c(c2)N(Cc2ccccc2C)C(=O)c2ccccc2S3=O)cc1 (stereo unspecified)	i	i	i	i	nt	nt
CN(C)S(=O)(=O)c1cccc(NC(=S)N/N=C/c2ccc(O)c(O)c2O)c1	3.2µM	?	4.5µM	20µM	6µM	3.2µM
CC(Oc1ccc(F)cc1)C(=O)Nc1cc(C(F)(F)F)ccc1-n1cncn1 (stereo unspecified)	56.2µM	i	i	i	i	nt
Nc1nonc1NC(=O)NN=C1CCCCC1	i	i	i	?	i	35µM
COc1ccc(-c2nnc(SCC(=O)NC(=O)NCc3ccccc3)o2)cc1	45µM	i	i	i	i	?
Cc1noc(/C=C/c2ccco2)c1S(=O)(=O)N1CCC(C(=O)N(C)Cc2ccccc2)CC1	?	i	i	i	i	44.7µM
C=CCSc1nccc(-c2nn(-c3ccc(C)cc3)ccc2=O)n1	50.1µM	i	i	i	i	i
Cc1ccc(/C=C(\C#N)C(=O)NC(C)c2ccccc2)o1 (stereo unspecified)	i	i	i	i	i	i
COCCN=C1NN=C(c2ccc(NC(C)=O)cc2)CS1	?	i	i	i	?	39.8µM
O=C(Nc1ccccc1C(F)(F)F)c1cnccn1	i	i	i	i	i	i
CCCc1c(-c2ccc(F)cc2F)ncn1Cc1ccccc1OC	nt	nt	nt	nt	i	nt
COc1cccc(C(c2c(C)[nH]n(-c3ccccc3)c2=O)c2c(C)[nH]n(-c3ccccc3)c2=O)c1O	i	i	i	?	21µM	i
CCCCCOC(=O)C(C)c1c(C)[nH]c(=S)[nH]c1=O (stereo unspecified)	71µM	i	i	i	i	i
O=C(O)c1ccc(N/N=C/c2ccc(-c3cccc(Cl)c3)o2)cc1	?	i	?	i[11.4 µM]	?	i
COC(=O)[C@@]12C[C@@H](CC(=O)N3CCCC3)C(=O)N(CCc3ccc(OC)c(OC)c3)C1=CCC(C)(C)C2	nt	nt	nt	nt	i	nt
O=C(CNCc1ccc(Cl)cc1)Nc1ccc2c(c1)OCCO2	11µM	?	56µM	18µM	i	i
O=C(CCN1CCC(c2ccccc2)C1)c1cccs1 (stereo unspecified)	?	i	i	i	21µM	i
COc1cc(/C=N/O)ccc1Oc1cnccn1	i	i	i	i	i	i
O=C(Nc1ccccc1)N1CCC2(CC1)CCN(C(=O)c1cnccn1)CC2	i[12.7 µM]	nt	nt	nt	nt	i
COC(=O)[C@@]1(Cc2ccccc2)[C@H]2C(=O)N(C)C(=O)[C@H]2[C@H]2CN=C(SCc3ccc(Cl)cc3)N21	nt	i	nt	i	i	nt
SMILES	G9a block	HP1b binding inh	BAZ2B block	JMJD2A Tudor	PLK1 PBD inh	Sfp inh
O=C(Nc1ccc2oc(-c3cccnc3)nc2c1)c1ccc(Br)o1	20µM	i	i	i	i	50µM
N#C/C(=C/c1ccc(Sc2nc3ccccc3[nH]2)o1)c1cccc(F)c1	?	i	i	i	i	i
CN(C)CCCN(Cc1ccccc1)C(=S)Nc1cccc(C(F)(F)F)c1	71µM	i	i	i	i	i
CCNC(=S)NS(=O)(=O)c1ccc(CC)cc1	28.2µM	i	i	25.1µM	i	i
COCCCn1c(C)csc1=Nc1cccnc1	i	i	i	i	i	i
CCC(Sc1nc(N)cc(=O)[nH]1)C(=O)Nc1cc(C)on1 (stereo unspecified)	i	i	i	i	i	i
O=C(CSc1nnc(-c2ccncc2)o1)NCc1ccccc1	i	i	i	i	i	i
COc1ccc(C(=S)N2CCCC2)cc1Br	i	i	i	i	i	i
COc1cc(OC)c(NC2(c3ccccc3)C(=O)c3ccccc3C2=O)cc1Cl	13µM	?	22µM	20µM	nt	nt
C=CCN(CC=C)C(=S)NC(=O)c1ccc(-c2ccccc2)cc1	i	i	6.3µM	?	i	?
N#Cc1cc2c(nc1SCc1nc3ccccc3[nH]1)CCC2	?	nt	i	nt	nt	56.2µM
Cc1cccc(-n2c(C)nc3cc(C(=O)NCc4ccc5c(c4)OCO5)ccc32)c1	44.7µM	i	?	i	i	i
CC(=O)Nc1ccc(SCC(CC(C)C)N2CCN(CCc3ccccc3)CCC2=O)cc1 (stereo unspecified)	nt	i	nt	i	nt	i
COc1ccc(C(CCN2CCCC2)c2c(OC)cc(OC)c3c(-c4ccccc4)cc(=O)oc23)cc1 (stereo unspecified)	i[12.7 µM]	i	i	?	i	i
CCNc1nc(Cl)nc(NCc2ccccc2)n1	i	i	i	i	i	i
COc1cccc(C2Nc3ccccc3C(=O)N2O)c1O (stereo unspecified)	i	i	?	i	i	i
CC(=O)N1c2ccc(Cl)cc2C2C=CCC2C1c1cccc2ccccc12 (stereo unspecified)	12.6µM	i	i	i	i	?
CCC(=O)N1CCc2cc(S(=O)(=O)NCCC(=O)Nc3ccc(OC)c(OC)c3)ccc21	i	i	nt	i	nt	nt
CC(C)CCn1c(=S)[nH]c2ncccc2c1=O	i	i	i	?	i	i
CCOc1ccc(CNC(=O)c2cc3c(=O)oc4ccc(C)cc4c3s2)cc1	i	i	i	i	nt	nt
COC(=O)c1cc2sc(C)cc2n1Cc1ccc(Br)cc1F	i	i	i	i	nt	nt
